High-throughput results from PubChem BioAssay.
HIV Env fusion: inhibitors of HIV Env-mediated cell fusion | HeLa-JRFL Env/CEM21 cell fusion, luciferase | inhibition, % at 12.3 µM | 360,000 tested, 1.1% active | AID 651610;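 active means mean replicate inhibition score of at least 50 and every replicate individually at or above 50; inconclusive means only one of the two criteria met; inactive means mean below 50 and not all replicates reaching 50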;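 further: 0% = plate neutral controls and 100% = maraviroc near 300 nM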
esBAF inh: SWI/SNF esBAF complex inhibition. mouse ES cells, Bmi1-luciferase knock-in reporter, 24 h; 100% = twice the neutral-well signal. reporter increase, % at 12.5 µM. 350,000 tested, 2% active. AID 602393; in the data active means activation above about 40%; inconclusive means no clear call, values can overlap the other calls;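 further: 0% = median of the plate's neutral control wells and 100% = double that signal; a rise in the Bmi1 reporter signal indicates esBAF inhibition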
miR-122 sensor: miR-122 inhibition in Huh7 cells | Huh7 miR-122 Renilla luciferase sensor, 48 h; neutral wells = 0, positive control = 100 | 340,000 tested, 0.3% active | activation (reporter increase), % at 12.5 µM;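 active means mean replicate activation score at least 90 and every replicate individually at or above 90; inconclusive means only one of the two criteria met; inactive means neither criterion met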;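 further: higher luciferase means less miR-122 activity so hits act as miR-122 inhibitors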
MITF act: increases MITF-driven TRPM1 promoter luciferase signal; 300,000 tested, 0.75% active; SK-MEL-5 TRPM1-promoter luciferase, 24 h; % of positive control, neutral wells = 0; activation, % at 12.5 µM; AID 588334;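 active means mean activation of at least 80% with every replicate also reaching 80%; inconclusive means mean reaches 80% but some replicate falls short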;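 further: 0% = neutral control wells and 100% = parthenolide positive control wells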
Wnt act: Wnt/beta-catenin pathway activation. Wnt/beta-catenin reporter cell assay, activator, plate reader. activation, % at 9.35 µM. 300,000 tested, 1.2% active. AID 743398; in the data active means activation above about 30%, passing the limit was not always enough; inconclusive means no clear call, values can overlap the other calls;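 further: 0% = neutral control wells and 100% = positive control wells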
* = called active by the depositor; i = inactive; ? = inconclusive; . = no result given; [ ] = remark or other dose. Compounds with a hit are over-represented: about 3.4% of the library has one in this group of screens.

SMILES	HIV Env fusion	esBAF inh	miR-122 sensor	MITF act	Wnt act
O=C(Nc1nc(-c2ccc3c(c2)OCCO3)cs1)C1CCCC1	-128	.	.	144*	44*
CCNC(=O)C[C@@H]1CC[C@H]2[C@@H](COC[C@H](O)CN2Cc2ccccc2F)O1	.	-7	3[16.7 µM]	.	.
Cc1ccc(OC(=O)c2cccc(S(=O)(=O)N(C)C)c2)c(-n2nc3ccccc3n2)c1	.	8	2	30	-4
Cc1noc(C)c1S(=O)(=O)Nc1ccc2c(c1)C(=O)N([C@H](C)CO)C[C@H](C)[C@@H](CN(C)S(=O)(=O)c1ccc(Cl)cc1)O2	-6[16.7 µM]	0	-3[16.7 µM]	.	.
CC(C)CCn1cnc2c(NCc3ccccc3)ncnc21	-21	46*	2	45	.
Cc1cccc(/C(N)=N/OC(=O)c2ccncc2)c1	-49	12	-6	69	34*
CC(=O)N1[C@H](CO)[C@H](c2ccc(-c3ccccc3)cc2)[C@@H]1CNC(=O)C1CC1	.	-4	14[16.7 µM]	.	.
CCNS(=O)(=O)c1ccc2nc(NC(=O)/C=C/c3cc(OC)c(OC)c(OC)c3)sc2c1	-3	.	.	2	50*
O=S(=O)(c1ccccc1)N1CC[C@@H]2[C@H](CO)Nc3ccc(C#Cc4cccc(F)c4)cc3[C@@H]21	.	9	-5[16.7 µM]	.	.
O=C(O)c1ccc(N/N=C/C=C/c2ccccc2[N+](=O)[O-])cc1	-55	79*	45	112*	10
Cc1ccc(NC(=O)c2ccccc2Cl)c(Cl)c1	-182	39	8	86*	2
Cc1ccc(CONC(=O)c2ccccc2)cc1	-21	.	0	67	27
CN1CC(=O)N2[C@H]3c4ccccc4OC[C@@H]3[C@H](c3ccccc3)[C@]2(C)C1=O	-1	-8	10	-3	1
CN(C)S(=O)(=O)N1CCC(Oc2cccc(C(=O)NC3CCCCCC3)c2)CC1	29	0	-6	-39	-4
O=C(c1cc2ccccc2o1)N1CCN(Cc2nc3ccccc3s2)CC1	-12	45*	3	.	2
O=C(Nc1ccc2c(c1)[C@H]1C[C@H](CC(=O)N3CCCCC3)O[C@H](CO)[C@H]1O2)C1CCC1	-13[16.7 µM]	-3	-3[16.7 µM]	.	.
O=c1[nH]c2ccccc2nc1/C=C(\O)c1cccs1	i	.	.	35	37*
Cc1nc(-c2ccc([N+](=O)[O-])cc2)nc2[nH]ccc(=O)c12	-85	?	1	105*	37*
Cc1noc(C)c1S(=O)(=O)Nc1ccc2c(c1)C(=O)N([C@H](C)CO)C[C@@H](C)[C@H](CN(C)Cc1ccccc1)O2	1[16.7 µM]	-1	-6[16.7 µM]	.	.
COc1ccccc1CNc1nc(NCc2ccccc2OC)c2sccc2n1	6	-9	-15	.	-9
COc1cc(O)c2c(=O)c(-c3ccc(O[C@@H]4O[C@H](CO)[C@@H](O)[C@H](O)[C@H]4O)cc3)coc2c1	-115	25	-4	73	36*
C[C@@H]1CN([C@H](C)CO)C(=O)c2cc(-c3ccccc3)cnc2O[C@@H]1CN(C)C(=O)c1ccccc1F	-4[16.7 µM]	0	.	.	.
Cc1ccc(C(=O)Nc2ccc3c(c2)OCO3)cc1S(=O)(=O)N1CCCC1	.	79*	3	46	.
C[C@@H]1CN([C@@H](C)CO)C(=O)c2cc(NC(=O)CCC(F)(F)F)ccc2O[C@H]1CN(C)CC1CC1	-17[16.7 µM]	2	20[16.7 µM]	.	.
Cc1cc(N2CCOCC2)nc2ccc(NC(=O)CCC(=O)N3CCN(c4ccc(F)cc4)CC3)cc12	-8	13	-7	9	4
SMILES	HIV Env fusion	esBAF inh	miR-122 sensor	MITF act	Wnt act
CC(=O)NCCNc1nc2cc(-c3ccc(C)cc3)sc2c(=O)n1C	-4	54*	-1	.	5
Cc1ccc(NC(=O)/C(C#N)=N/Nc2ccc(C(=O)O)cc2)c(C)c1	-14	.	1	0	44*
CC(C)C/C=C1\CCc2c([nH]c3ccccc23)C1=O	-59	52*	8	62	39*
Cc1noc(C)c1NC(=O)N(C)C[C@H]1Oc2ccc(NS(=O)(=O)c3cn(C)cn3)cc2CC(=O)N([C@H](C)CO)C[C@@H]1C	-8[16.7 µM]	-1	-6[16.7 µM]	.	.
COc1ccc(S(=O)(=O)Nc2ccc3c(c2)C(=O)N([C@@H](C)CO)C[C@@H](C)[C@@H](CN(C)C(=O)Cc2ccccc2)OCCCC[C@@H](C)O3)cc1	2[16.7 µM]	11	-2[16.7 µM]	.	.
O=C(C[C@@H]1CC[C@@H]2[C@H](COC[C@H](O)CN2Cc2cccc(-c3ccncc3)c2)O1)N1CCN(c2ccccc2)CC1	.	-18	-4[16.7 µM]	.	.
C#Cc1ccc([C@@H]2C=C(C(=O)N3CCCCCCC3)O[C@H](OCC)[C@H]2CCCO)cc1	25[16.7 µM]	.	.	.	.
N#Cc1c(NC(=O)c2cnn3cccnc23)sc2c1CCCC2	-39	42*	-6	46	24
CCNc1oc(-c2cccc3ccccc23)nc1C#N	.	60*	.	43	.
O=C(c1ccco1)N1CCN(Cc2c(F)cccc2Cl)CC1	8	45*	0	.	12
COc1ccc(Cc2c(-c3cccc(Br)c3)nc3ccc(Cl)cn23)c(C)c1	-50	58*	3	.	14
COc1ccccc1N1CCN(C(=O)CCC(=O)N2CCN(c3ccccc3OC)CC2)CC1	27	-4	-6	-11	-2
O=C(Nc1cccc(F)c1)c1ccc2c(c1)OCO2	.	78*	-4	51	.
Cc1nn(C)cc1NC(=O)C[C@H]1CC[C@@H]2[C@@H](COc3ccc(NC(=O)C4CCC4)cc3C(=O)N2C)O1	60*[16.7 µM]	1	2[16.7 µM]	.	.
CC(C)CNC(=O)N1c2ccccc2Sc2ccccc21	11	.	.	-10	3
COc1ccc(NC(=O)N(C)C[C@@H]2Oc3ccc(NC(=O)CCN4CCOCC4)cc3CC(=O)N([C@H](C)CO)C[C@@H]2C)cc1	.	-7	3[16.7 µM]	.	.
CC(=O)N(C)c1ccc(OCC(O)Cn2c3ccc(Cl)cc3c3cc(Cl)ccc32)cc1 (configuration not stated)	130*	-9	40	-1	-13
C[C@@H]1CN([C@@H](C)CO)C(=O)Cc2cc(NS(=O)(=O)c3cn(C)cn3)ccc2O[C@@H]1CN(C)C(=O)NC1CCCCC1	5[16.7 µM]	-1	3[16.7 µM]	.	.
CN1C(=O)c2cc(NC(=O)NC3CCCC3)ccc2OC[C@H]2O[C@@H](CC(=O)O)CC[C@H]21	.	-7	138*[16.7 µM]	.	.
CCC(=O)Nc1cc(C(=O)OCC(=O)c2ccccc2Cl)ccc1C	-48	64*	-2	.	35*
Cc1ccc2oc(C(=O)Nc3nnc(CC(C)C)s3)c(C)c2c1	-28	.	.	26	0
O=C(O)c1ccc(N/N=C2/CCCc3ccccc32)cc1	5	59*	3	42	17
